# Hits are enriched below; roughly 2.9% of the tested compounds scored in any of these assays.
# Myeloid diff 2: compounds promoting myeloid differentiation; ER-HoxA9 myeloid progenitors, lysozyme-GFP differentiation, flow cytometry; AID 624256; hit rate 1% among 360,000; calls only at 10 µM;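 active means normalized GFP-positive differentiation at or above the plate's own cutoff, the solvent-only control mean plus 3 SD; inconclusive means no clear call, values can overlap the other calls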;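 further: cells exposed to compound for four days before flow analysis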
# Cardio protect: myocardial damage modulation in H9c2 cells | hit rate 0.63% among 360,000 | protection from H2O2 cell death, % at 20 µM | AID 588492 | H9c2 cardiomyocytes, H2O2 injury protection, ATPLite, 2 h;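 active means compounds giving at least 50% protection of heart cells from peroxide-induced death in the single-dose screen, raw or plate-pattern-corrected value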
# ABHD5 PLIN5 PPI: inhibitors of human ABHD5-perilipin-5 interaction; Q00G26+Q8WTS1; Split G. princeps luciferase complementation, luminescence, 4 h; inhibition, % at 4 µM; hit rate 0.78% among 360,000; AID 602281;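 active means inhibition above the mean inhibition across every tested compound plus 3 SD, cut at about 22% in these data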
# sPLA2-III inh: Inhibits HGIII-sPLA2 liposome hydrolysis, primary screen; Q9NZ20; QFRET BODIPY PC-A2 liposome hydrolysis, fluorescence; inhibition, % at 12.2 µM; hit rate 0.56% among 370,000; AID 743126;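 active means inhibition above mean plus 3 SD of compounds lying within the high and low control bounds, cut at about 19% in these data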
# Rtt109 Vps75: C. albicans Rtt109 histone acetyltransferase inhibition. Q5AAJ8. purified Rtt109/Vps75, ThioGlo CoA-SH fluorescence, 4 h. inhibition, % at 34.9 µM. hit rate 0.16% among 330,000. AID 540336;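 active means inhibition of at least 50% in every replicate; inconclusive means best replicate reaches 50% inhibition but some replicates fall short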
# DAGLB inhibitor: blocks human DAGLB lipase activity; HEK293T DAGLB membrane lysate, EnzChek fluorogenic substrate; inhibition, % at 5.17 µM; hit rate 0.059% among 340,000; in the data active means inhibition above about 34%
# Target sequence (Q8NCG7 whole entry, looked up): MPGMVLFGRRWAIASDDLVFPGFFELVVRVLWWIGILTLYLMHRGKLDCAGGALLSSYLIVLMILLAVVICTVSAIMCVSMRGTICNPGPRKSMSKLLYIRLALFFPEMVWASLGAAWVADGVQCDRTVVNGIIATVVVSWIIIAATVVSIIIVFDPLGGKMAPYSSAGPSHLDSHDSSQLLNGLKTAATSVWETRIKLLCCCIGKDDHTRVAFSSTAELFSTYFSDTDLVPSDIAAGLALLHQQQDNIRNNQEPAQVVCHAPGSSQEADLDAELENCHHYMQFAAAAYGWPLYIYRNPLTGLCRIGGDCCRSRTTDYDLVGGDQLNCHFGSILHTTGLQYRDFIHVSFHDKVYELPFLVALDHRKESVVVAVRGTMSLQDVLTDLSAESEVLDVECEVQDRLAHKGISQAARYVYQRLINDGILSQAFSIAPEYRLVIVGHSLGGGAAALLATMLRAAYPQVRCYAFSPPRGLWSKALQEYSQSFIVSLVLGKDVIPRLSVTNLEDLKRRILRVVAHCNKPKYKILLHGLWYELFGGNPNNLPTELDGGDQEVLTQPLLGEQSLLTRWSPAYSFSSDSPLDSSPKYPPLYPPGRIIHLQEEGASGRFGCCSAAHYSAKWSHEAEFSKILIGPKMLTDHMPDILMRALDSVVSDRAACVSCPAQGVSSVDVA
# Myeloid diff CP1: myeloid differentiation induction | shares compounds with Myeloid diff 2 | ER-HoxA9 myeloid progenitors, GFP/Mac1 double-positive flow | calls only | hit rate 2% among 2,300 | AID 651706;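 active means share of green or green-and-red cells above 9 and 9% in run 1 or 4 and 3% in run 2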
# GFP autofluor: counter-screen for myeloid differentiation promoters: compound fluorescence. AID 651707. ER-HoxA9 myeloid progenitors, no estrogen, GFP autofluorescence flow cytometry; vehicle wells 0%, positive control 100%. shares compounds with Myeloid diff 2. fluorescence response, % (concentration not given with the values). hit rate 7.4% among 2,300;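 active means over 5% cells positive for green fluorescent reporter, or over 2% positive for both it and APC stain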
# A number is an active result; i = inactive; ? = inconclusive; nt = no result shown; + = active, no number.
SMILES,Myeloid diff 2,Cardio protect,ABHD5 PLIN5 PPI,sPLA2-III inh,Rtt109 Vps75,DAGLB inhibitor,Myeloid diff CP1,GFP autofluor
Clc1ccc(C[n+]2csc3ccccc32)cc1,i,i,i,i,i,i,nt,nt
CC(=O)c1ccc(S(=O)(=O)N2CCNCC2)cc1,i,i,i,i,i,i,nt,nt
Cc1ccc(S(=O)(=O)N2C[C@H]3C(=O)C[C@@H](c4ccccc4)N(S(=O)(=O)c4ccc(C)cc4)[C@H]3C[C@H]2c2ccccc2)cc1,i,i,i,i,nt,i,nt,nt
c1ccc(N2CCN(c3cnccn3)CC2)nc1,i,i,i,i,nt,i,nt,nt
N#Cc1cc(C#N)c(N2CCN(c3ccccn3)CC2)nc1N,+,i,i,i,i,i,i,i
O=C(C[C@@H]1C=C[C@@H](NC(=O)Nc2cccc(F)c2)[C@@H](CO)O1)NCC1CCCCC1,i,nt,i,i,nt,nt,nt,nt
Cc1ccc(C(C(=O)NC2CCCCC2)N(C(=O)Cc2c[nH]c3ccccc23)c2ccccc2)o1 (stereo unspecified),+,i,i,i,i,i,i,i
CN(C)c1cccc(Nc2ccc(-c3ccc(OC(F)(F)F)cc3)cn2)c1,+,i,i,i,nt,nt,i,i
CCOC(=O)c1cc(C(=O)OCC)c2cccc(C)n2c1=O,+,i,i,i,i,i,i,i
COc1ccc(NC(=O)c2cc(-c3cc(F)ccc3OCC3CCCO3)n[nH]2)cc1OC (stereo unspecified),i,i,i,i,nt,nt,nt,nt
O=C(COC(=O)c1ccc(NS(=O)(=O)c2cccs2)cc1O)NCc1ccccc1,i,i,i,i,i,i,i,i
NNC(=S)Nc1ccc(S(=O)(=O)N2CCOCC2)cc1,i,i,i,i,i,i,nt,nt
Cc1cc(C)cc(N2C(N)=NC(N)=NC2c2ccccc2F)c1 (stereo unspecified),i,i,i,i,i,i,i,i
COc1ccc(NC(=O)c2ccc([N+](=O)[O-])s2)c([N+](=O)[O-])c1,i,i,i,i,i,i,i,i
Cc1ccc(-c2csc(NC(=O)/C=C/c3cccs3)n2)cc1C,i,i,i,i,i,i,i,i
CCOc1cc(S(=O)(=O)Nc2ccc(Cl)cn2)ccc1F,+,i,i,i,i,i,i,i
COc1ccc(-c2ccc(C(=O)NCc3ccc(N4CCN(C)CC4)cc3)c3occc23)c(C)c1,+,i,i,i,nt,nt,i,i
CCn1c(-c2ccccc2Cl)nn(CC(=O)Nc2cc(Cl)ccc2Cl)c1=S,i,i,i,i,i,i,i,i
COC(=O)C(C)Sc1nnc2n(-c3cccc(C)c3)c(=O)c3c4c(sc3n12)CCCC4 (stereo unspecified),i,i,i,i,i,i,i,i
Cc1cc(C)c(NC(=O)CCCSc2nnc(N)s2)c(C)c1,i,i,i,i,i,i,nt,nt
CCN1C(=O)[C@@H]2[C@@H](c3ccc(-c4cccc(Cl)c4)c(OC)c3)N3CCCC[C@@]3(C(=O)OC)[C@@H]2C1=O,+,i,i,i,i,i,i,i
CC(C)CC(=O)NC(NC(=S)Nc1ccccc1)C(Cl)(Cl)Cl (stereo unspecified),i,i,i,i,i,i,i,i
Oc1ccccc1N=Cc1c(O)ccc2ccccc12,+,i,i,i,i,i,i,i
Cc1sc(NC(=O)c2ccco2)c(C(c2cccnc2)N2CCN(CCO)CC2)c1C (stereo unspecified),i,i,i,i,i,i,nt,nt
CC1CN(c2ccccc2)C(=O)CS1 (stereo unspecified),i,i,i,i,i,i,nt,nt
SMILES,Myeloid diff 2,Cardio protect,ABHD5 PLIN5 PPI,sPLA2-III inh,Rtt109 Vps75,DAGLB inhibitor,Myeloid diff CP1,GFP autofluor
COC(=O)[C@]12C[C@H](CC(=O)NCCCCc3ccccc3)C(=O)N(Cc3cccc4ccccc34)C1=C[C@H](COCc1ccccc1)O[C@@H]2C,nt,nt,nt,i,nt,nt,nt,nt
CCOC(=O)C1CCCN(C(=O)Cn2nc(Cc3cccnc3)c3ccccc3c2=O)C1 (stereo unspecified),i,i,i,i,i,i,nt,nt
CCOc1cc(C(=O)N2CCN(c3ccccn3)CC2)cc(OCC)c1OCC,i,i,i,i,i,i,nt,nt
CCn1nc(C)cc1-c1nnc(SCC(=O)Nc2ccccc2)n1CCCOC,i,i,i,i,i,i,nt,nt
COc1ccc(C(=O)c2no[n+]([O-])c2C(=O)c2ccc(OC)cc2)cc1,?,i,i,i,i,i,nt,nt
O=C(O)CCC1(C(=O)O)OCCc2ccccc21 (stereo unspecified),i,i,i,i,nt,i,i,i
CCOc1ccc(N(CC(=O)Nc2ccc(C)cc2)S(=O)(=O)c2c(C)noc2C)cc1,+,i,i,i,i,i,i,i
CC(=O)c1cccc(S(=O)(=O)N2CCC(C(=O)NC3CCCC3)CC2)c1,i,i,i,i,i,i,nt,nt
O=C(NCCCC1CCCC1)C1CCC(=O)N(Cc2cccc(C(F)(F)F)c2)C1 (stereo unspecified),+,i,i,i,i,i,i,i
CCCCn1c(SCC(=O)N2CCC(C)CC2)nc2cc(S(N)(=O)=O)ccc21,+,i,i,nt,i,i,i,i
N#C/C(=C\c1ccc(/C=C(/C#N)c2nn(CCO)c(N)c2C#N)cc1)c1nn(CCO)c(N)c1C#N,i,i,i,i,i,i,i,i
CSCC[C@H](NC(=O)Nc1cccc(C(F)(F)F)c1)C(=O)O,i,i,i,i,i,i,nt,nt
O=C(Nc1ccc(OC(F)(F)F)cc1)C1CCCN(C(=O)c2ccc(Cl)cc2)C1 (stereo unspecified),i,i,i,i,i,i,nt,nt
CC(=O)Nc1ccc(CC(=O)NCCC(c2ccccc2)c2ccccc2)cc1,+,i,i,i,i,i,i,i
O=C(CCNC(=O)c1ccccc1Cl)NCCc1ccc(C(F)(F)F)cc1,i,i,i,i,i,i,nt,nt
CCOC(=O)c1c(C)oc2ccc(NS(=O)(=O)c3cccs3)cc12,nt,i,i,i,i,i,i,i
Brc1ccc(CSc2nnc(SCc3ccccc3)s2)cc1,nt,nt,nt,i,nt,nt,nt,nt
CC(=O)N=c1c(C#N)cc2c(=O)n3ccccc3nc2n1CCCOC(C)C,i,i,i,i,nt,nt,nt,nt
Cc1occc1-c1nnc(SCC(=O)N2CCCc3ccccc32)n1Cc1ccco1,i,i,i,i,i,i,nt,nt
ClCCn1cnc2c(SCc3ccccc3Cl)ncnc21,i,i,i,i,i,i,i,i
Cc1cc(=O)c2c([nH]1)c(C)cc1[nH]c(C)c(C)c12,i,i,i,i,i,i,i,i
C[N+](C)(C)CCCCCC[N+](C)(C)C,i,i,i,i,i,i,nt,nt
CC(=O)N1N=C(c2ccc(Cl)cc2)OC1c1ccc(C(C)C)cc1 (stereo unspecified),i,i,i,i,i,i,i,i
O=C(Cn1c(=O)n(Cc2ccco2)c(=O)c2cc(Cl)ccc21)NCC1CCCO1 (stereo unspecified),+,i,i,i,i,i,i,i
CCOc1ccccc1C(C(=O)NCCOC)N(CCOC)C(=O)Cn1nnc2ccccc21 (stereo unspecified),i,i,i,i,i,i,i,i
O=C(CCc1nc(-c2ccccc2F)no1)NC1CCN(Cc2ccccc2)CC1,i,i,i,i,i,i,i,i
Cc1cc(SCC(=O)NC(=O)NCc2ccco2)nc2ccccc12,i,i,i,i,i,i,nt,nt
